Measurements reported in PubChem BioAssay AID602304 (NMMLSC, 2012).
Measured potencies and affinities stand elsewhere. Activity calls are given as the source filed them. The rule behind the calls is not given here.

test: vacuolar alkalinization by V-ATPase blockade – S. cerevisiae, BCECF dye, powder set 1, dose response (AID 602304); settings: BCECF fluorescence; series mostly up to 100 µM; response, vacuolar pH increase: at the top concentration

For `O=C(c1ccc([N+](=O)[O-])o1)N1CCN(c2ccccn2)CC1`, which “response, vacuolar pH increase” value is on record?
The value was 12.2% (inactive).

For `O=C(c1cnccn1)N1CCN(c2nc3ccc(F)cc3s2)CC1`, which “response, vacuolar pH increase” value is on record?
Its value is 4.95% (inactive).

For `O=C(c1ccc([N+](=O)[O-])o1)N1CCN(c2nccs2)CC1`, which “response, vacuolar pH increase” value is on record?
Its value is 28.2% (inactive).

For `Cc1cc(C(=O)N2CCN(c3nc4ccc(F)cc4s3)CC2)n(C)n1`, which “response, vacuolar pH increase” value is on record?
The value was 12.2% (inactive).

Which “response, vacuolar pH increase” value does the source give for `Cc1cc(C(=O)N2CCN(c3nc4ccc(F)cc4s3)CC2)on1` here?
The value was 20.2% (inactive).

With `O=C(c1ccco1)N1CCN(c2nc3ccc(F)cc3s2)CC1` as the molecule, how does the “response, vacuolar pH increase” value read?
The value was 4.99% (inactive).

For `O=C(c1nc2ccccc2s1)N1CCN(c2nc3ccc(F)cc3s2)CC1`, which “response, vacuolar pH increase” value is on record?
The value was -0.84% (inactive).

Which “response, vacuolar pH increase” value does the source give for `Cc1cc(C(=O)N2CCN(c3nc4ccc(F)cc4s3)CC2)no1` here?
Its value is 3.47% (inactive).

With `O=C(c1ccno1)N1CCN(c2nc3ccc(F)cc3s2)CC1` as the molecule, how does the “response, vacuolar pH increase” value read?
Its value is -0.47% (inactive).

Which “response, vacuolar pH increase” value does the source give for `Cc1cc(C(=O)N2CCN(c3nc4ccc(F)cc4s3)CC2)nn1C` here?
Its value is 0.97% (inactive).

Which “response, vacuolar pH increase” value does the source give for `O=C(C1CC1)N1CCN(c2nc3ccc(F)cc3s2)CC1` here?
Its value is -0.84% (inactive).

Which “response, vacuolar pH increase” value does the source give for `CS(=O)(=O)c1cccc2sc(N3CCN(C(=O)c4ccc([N+](=O)[O-])o4)CC3)nc12` here?
The value was 1.7% (inactive).

Which “response, vacuolar pH increase” value does the source give for `O=C(Nc1ccccc1N1CCOCC1)c1ccc([N+](=O)[O-])o1` here?
Its value is 8.93% (inactive).

With `O=C(C1CCCCC1)N1CCN(c2nc3ccc(F)cc3s2)CC1` as the molecule, how does the “response, vacuolar pH increase” value read?
Its value is -0.47% (inactive).

Which “response, vacuolar pH increase” value does the source give for `O=C(c1cccs1)N1CCN(c2nc3ccc(F)cc3s2)CC1` here?
The value was 8.03% (inactive).

For `CS(=O)(=O)c1ccc2nc(N3CCN(C(=O)c4ccc([N+](=O)[O-])o4)CC3)sc2c1`, which “response, vacuolar pH increase” value is on record?
The value was -0.33% (inactive).

With `O=C(c1ccc(Br)s1)N1CCN(c2nc3ccc(F)cc3s2)CC1` as the molecule, how does the “response, vacuolar pH increase” value read?
Its value is 14.7% (inactive).

With `O=C(c1ccc(Cl)s1)N1CCN(c2nc3ccc(F)cc3s2)CC1` as the molecule, how does the “response, vacuolar pH increase” value read?
Its value is 12.2% (inactive).

Which “response, vacuolar pH increase” value does the source give for `CC(C)(C)C(=O)N1CCN(c2nc3ccc(F)cc3s2)CC1` here?
Its value is 1.95% (inactive).
